Data reported in the supplement of paper PMC6555819.

Tests used:
Assay in all cases: PBM binding z-score (relative to random genomic background probes); higher = stronger binding; sequences stand for … in GC…GCGATTGACAGCGTAGAATGAAGG
[1] = system: FXR:RXRa (NR concentration 270 nM, RXRa partner concentration 90 nM)
Method in brief: (§1)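 Each nuclear receptor dimer, without ligand, was incubated for 1 h on custom Agilent 4×180K protein-binding microarrays. Binding was detected with antibodies against each partner (one per run), and scanned fluorescence was regression-normalized. The binding z-scores are referenced to random human genomic background probes.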

[2] = system: LXRa:RXRa (NR concentration 270 nM, RXRa partner concentration 90 nM)
Method in brief: as §1

[3] = system: LXRa homodimer (NR concentration 270 nM)
Method in brief: as §1

[4] = system: LXRb:RXRa (NR concentration 270 nM, RXRa partner concentration 90 nM)
Method in brief: as §1

[5] = system: PPARa:RXRa (NR concentration 270 nM, RXRa partner concentration 90 nM)
Method in brief: as §1

[6] = system: PPARg:RXRa (NR concentration 180 nM, RXRa partner concentration 90 nM)
Method in brief: as §1

[7] = system: PPARg:RXRa 270nM:90nM, anti-RXR (NR concentration 270 nM, RXRa partner concentration 90 nM)
Method in brief: as §1

[8] = system: PPARg:RXRa 30nM:10nM, anti-RXR (NR concentration 30 nM, RXRa partner concentration 10 nM)
Method in brief: as §1

[9] = system: PPARg:RXRa 90nM:30nM, anti-RXR (NR concentration 90 nM, RXRa partner concentration 30 nM)
Method in brief: as §1

| Sequence | PBM binding z-score [1] | PBM binding z-score [2] | PBM binding z-score [3] | PBM binding z-score [4] | PBM binding z-score [5] | PBM binding z-score [6] | PBM binding z-score [7] | PBM binding z-score [8] | PBM binding z-score [9] |
| --- | --- | --- | --- | --- | --- | --- | --- | --- | --- |
| CTATGTAGGTTAAGGGGGCCATTCAGTTTGAAAG | 1.41 | 1.83 | 0.578 | 4.2 | 4.65 | 7 | 6.86 | 4.73 | 6.88 |
| TCGAGTAGGTTACGGAGGCATTCAGGGATGAAGA | 0.282 | 0.497 | -0.597 | 0.121 | 1.57 | 1.39 | 1.81 | 1.08 | 1.75 |
| CTATTTAGGTTAAGGGGGTCATTCAGTTTGAAAG | 4.85 | 4.88 | 2.76 | 6.33 | 5.72 | 7.22 | 7.14 | 4.74 | 6.89 |
| TCGAGTAGGTTACAGGGGCATTCAGGGATGAAGA | 0.886 | 1.08 | 0.219 | 1.68 | 2.44 | 2.7 | 2.87 | 1.73 | 2.71 |
| TCGAGTAGGTTACGCGGGCATTCAGGGATGAAGA | 0.576 | 0.477 | -0.0246 | -0.00737 | 1.49 | 1.38 | 1.88 | 1.46 | 1.79 |
| CCGAGTAGGTCACGAGGGGGCATTCAGTGCGAAT | 6.09 | 6.71 | 1.59 | 6.56 | 5.66 | 7.8 | 7.12 | 4.32 | 6.72 |
| TCGAGTAGGTTACGGGAGCATTCAGGGATGAAGA | 0.293 | 0.0567 | -0.651 | 0.0342 | 1.82 | 1.59 | 2.09 | 1.25 | 1.7 |
| CCGAGTAGGTTACGAGGGGGAATTCAGTGCGAAT | 0.932 | 1.98 | 0.178 | 3.04 | 2.28 | 1.76 | 2.55 | 0.623 | 1.37 |
| CTATGTAGGTTAAGGGGGTAATTCAGTTTGAAAG | 1.45 | 2.81 | 0.813 | 4.23 | 4.84 | 7.58 | 6.9 | 5.33 | 6.78 |
| CTATGTAGGTTAAAGGGGTCATTCAGTTTGAAAG | 6.38 | 5.21 | 4.18 | 5.82 | 6.43 | 9.57 | 8.21 | 7.05 | 8.61 |
| TCGAGCAGGTTACGGGGGCATTCAGGGATGAAGA | 2.74 | 2.64 | 0.7 | 4.88 | 4.14 | 4.31 | 4.37 | 2.24 | 3.46 |
| CTGAGTAGGTTACGAGGGGGCATTCAGTGCGAAT | 1.65 | 7.17 | 2.04 | 6.26 | 3.73 | 4.46 | 4.41 | 1.42 | 3.41 |
| TCGAGTAGGTTACGAGGGCATTCAGGGATGAAGA | 0.963 | 1.16 | -0.0456 | 0.518 | 2.58 | 3.58 | 3.11 | 1.61 | 2.6 |
| CCGAGTAGGTTACGAGCGGGCATTCAGTGCGAAT | 0.242 | 7.14 | 0.879 | 4.08 | 0.9 | 0.617 | 0.819 | -0.546 | 0.27 |
| TCGAGTAGGTTACGGGGGCATTCATGGATGAAGA | 2.37 | 2.82 | 0.637 | 4.75 | 4.29 | 6.11 | 5.78 | 3.34 | 4.94 |
| TCTAGTAGGTTACGGGGGCATTCAGGGATGAAGA | 3.33 | 3.71 | 1.27 | 5.76 | 4.95 | 8 | 6.8 | 5.71 | 6.87 |
| TCGAGTAGGTTACGGGGACATTCAGGGATGAAGA | 0.831 | 0.995 | -0.0512 | 0.999 | 2.4 | 3.19 | 3.06 | 1.81 | 2.27 |
| CCGAGTAGGTTACGACGGGGCATTCAGTGCGAAT | -0.0135 | 5.81 | -0.31 | 3.38 | 1.36 | 0.995 | 1.17 | -0.329 | 0.19 |
| CCGAGTAGGTTACGAGGAGGCATTCAGTGCGAAT | -0.167 | 4.4 | -0.319 | 0.864 | 1.26 | 0.943 | 1.25 | -0.283 | 0.832 |
| CCGAGTTGGTTACGAGGGGGCATTCAGTGCGAAT | 1.35 | 3.69 | 1.21 | 4.27 | 2.31 | -0.0841 | 0.784 | -0.706 | 0.481 |
| CTAAGTAGGTTAAGGGGGTCATTCAGTTTGAAAG | 5.01 | 4.96 | 3.1 | 6.08 | 6.01 | 8.37 | 7.83 | 6.33 | 8.16 |
| CCGAGTAGGTTACGAGGGGGCATTCGGTGCGAAT | 1.7 | 7.08 | 1.42 | 6.21 | 3.53 | 2.41 | 3.16 | 0.729 | 2.56 |
| TCGAGTAGGATACGGGGGCATTCAGGGATGAAGA | 1.26 | 1.43 | 0.346 | 3.58 | 2.35 | 1.24 | 2.72 | 2.22 | 2.53 |
| TCGAGTAGGTTACGGGGGAATTCAGGGATGAAGA | 0.979 | 1.58 | 0.0777 | 2.86 | 2.8 | 3.75 | 4.02 | 2.24 | 3.53 |
| CCGAGTAGGTTATGAGGGGGCATTCAGTGCGAAT | 3.13 | 6.86 | 1.95 | 6.27 | 3.29 | 1.69 | 3.12 | 1.53 | 2.77 |
| CCGAGTAGGTTACGAGGGTGCATTCAGTGCGAAT | 0.536 | 5.55 | -0.00974 | 2.43 | 1.8 | 1.46 | 1.92 | 0.234 | 1.13 |

| Sequence | PBM binding z-score [1] | PBM binding z-score [2] | PBM binding z-score [3] | PBM binding z-score [4] | PBM binding z-score [5] | PBM binding z-score [6] | PBM binding z-score [7] | PBM binding z-score [8] | PBM binding z-score [9] |
| --- | --- | --- | --- | --- | --- | --- | --- | --- | --- |
| CCGCGTAGGTTACGAGGGGGCATTCAGTGCGAAT | 2.11 | 7.21 | 1.61 | 6.37 | 3.17 | 0.847 | 2.86 | 0.411 | 2.18 |
| CCGACTAGGTTACGAGGGGGCATTCAGTGCGAAT | 2.03 | 6.99 | 1.82 | 6.19 | 3.16 | 2.68 | 3.48 | 1.66 | 2.47 |
| CGGAGTAGGTTACGAGGGGGCATTCAGTGCGAAT | 3.18 | 7.21 | 1.72 | 6.48 | 4.04 | 4.95 | 5.18 | 2.85 | 4.32 |
| TCGAGTAGGTTTCGGGGGCATTCAGGGATGAAGA | 2.38 | 2.27 | 0.973 | 4.48 | 2.96 | 1.4 | 2.99 | 2.29 | 2.8 |
| CCGAGTAGGTTACGAGGGGGCATACAGTGCGAAT | 2.06 | 6.92 | 1.29 | 6.04 | 3.52 | 2.73 | 3.69 | 1.1 | 2.54 |
| CCGAGTAGGTTACGAGGGGGCATTTAGTGCGAAT | 2.43 | 7.16 | 1.74 | 6.59 | 3.54 | 1.87 | 3.44 | 1.22 | 2.89 |
| TCAAGTAGGTTACGGGGGCATTCAGGGATGAAGA | 3.28 | 3.4 | 1.53 | 5.4 | 4.49 | 7.97 | 7.05 | 6.15 | 6.95 |
| TCGAGTAGGTTGCGGGGGCATTCAGGGATGAAGA | 2.84 | 2.17 | 0.68 | 4.34 | 2.7 | 0.862 | 2.72 | 2.32 | 2.95 |
| CCGAGTAGGTTACGAGGGGGCCTTCAGTGCGAAT | 0.952 | 2.66 | 0.0596 | 3.94 | 2.44 | 1.5 | 2.53 | 0.553 | 1.8 |
| CTATGTATGTTAAGGGGGTCATTCAGTTTGAAAG | 4.79 | 5 | 3.54 | 6.57 | 5.68 | 5.43 | 6.26 | 3.94 | 5.84 |
| CCTAGTAGGTTACGAGGGGGCATTCAGTGCGAAT | 3.31 | 7.55 | 1.8 | 6.51 | 4.13 | 5.11 | 5.4 | 2.24 | 4.28 |
| CTATGTAGGTAAAGGGGGTCATTCAGTTTGAAAG | 4.07 | 4.67 | 2.77 | 5.98 | 5.92 | 7.28 | 7.12 | 4.91 | 6.93 |
| CCGAGTAGGTTACGAGAGGGCATTCAGTGCGAAT | 1.04 | 7.41 | 2.68 | 5.96 | 2.19 | 1.48 | 1.64 | -0.24 | 0.958 |
| CCGAGTAGGTTACGGGGGGGCATTCAGTGCGAAT | 4.53 | 6.83 | 3.13 | 7.21 | 3.74 | 4.54 | 4.46 | 2.55 | 3.84 |
| CGATGTAGGTTAAGGGGGTCATTCAGTTTGAAAG | 5.57 | 4.7 | 3.53 | 6.23 | 5.85 | 8.23 | 7.56 | 6.22 | 7.61 |
| CTATGTAGGTTAAGGGGGTCATTCTGTTTGAAAG | 4.82 | 4.99 | 2.88 | 6.33 | 5.95 | 8.35 | 7.68 | 6 | 7.63 |
| CTATGTAGGTTAAGGAGGTCATTCAGTTTGAAAG | 3.87 | 4.84 | 4.54 | 3.92 | 5.23 | 6.14 | 5.71 | 3.14 | 5.11 |
| TCGAGTAGGTTACGGGGGCATACAGGGATGAAGA | 2.72 | 2.52 | 0.664 | 4.86 | 4.48 | 6.1 | 5.69 | 3.56 | 5.05 |
| CCGAGTAGGTTACGAGTGGGCATTCAGTGCGAAT | 0.0253 | 3.62 | -0.367 | 0.771 | 1.09 | 0.765 | 1.33 | -0.376 | 0.662 |
| CTATGTAGGTTAAGGGGGTCATTCATTTTGAAAG | 4.9 | 4.91 | 3.28 | 6.23 | 5.9 | 8.6 | 7.7 | 6.27 | 7.77 |
| TCGAGGAGGTTACGGGGGCATTCAGGGATGAAGA | 5 | 3.99 | 0.868 | 5.71 | 5.33 | 6.77 | 5.92 | 4.08 | 5.24 |
| CCGAGTAGGTTACGAGGGGGCACTCAGTGCGAAT | 2.63 | 6.57 | 0.708 | 5.48 | 3.35 | 2.36 | 3.18 | 1.09 | 2.12 |
| CTATGTAGGTTAAGGGGGTCTTTCAGTTTGAAAG | 0.885 | 1.5 | 0.399 | 3.78 | 4.64 | 7.24 | 7.16 | 4.5 | 6.8 |
| CTATGTAGGTTAAGGGGGTCATACAGTTTGAAAG | 5.2 | 5.02 | 1.99 | 6.22 | 6.21 | 8.81 | 8.13 | 6.16 | 8.11 |
| CTATGTAGGTTGAGGGGGTCATTCAGTTTGAAAG | 4.59 | 4.82 | 2 | 6.24 | 5.54 | 4.5 | 5.93 | 2.9 | 5.21 |
| TCGAGTACGTTACGGGGGCATTCAGGGATGAAGA | 2.24 | 1.79 | -0.186 | 3.82 | 2.44 | 0.609 | 1.72 | 1.42 | 1.85 |
